“And” between values parts separate entries of the source, which are not always exact repeats. Equal values may be shown once. Inconclusive results are not listed. Where a call stands in place of a potency, no number is given. The source made the active and inactive calls. Unless noted, the call rests on the fitted dose curve; in most records, active means well fitted curve in the direction sought with a large enough effect; inconclusive means small, poorly fitted or top-dose-only effect, or another doubt; inactive means no such curve, though single readings can be large; an effect the other way counts as inactive or inconclusive.
Experiments:
[1] = Cell Viability - SH-SY5Y (AID 544); details: SH-SY5Y neuroblastoma cell viability; viability change, negative = cytotoxic: at 92.2 µM (top of the series);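 further: cells exposed to compound for 40 hours; nearly all actives have a fitted effect of over 55% in size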
How it was run: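 SH-SY5Y human neuroblastoma cells (1500/well) incubated 5 h, then compound-treated 40 h at 37 °C in complete medium. Viability read as intracellular ATP by CellTiter-Glo luminescence after 20 min; AC50 from Hill-equation fits of qHTS concentration-response.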

[2] = Cell Viability - Renal Proximal Tubule (AID 545); details: renal proximal tubule cells viability, primary cells of rat origin; activity change, negative = cytotoxicity: at 91.7 µM (top of the series);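 further: cells exposed to compound for 40 hours; nearly all actives have a fitted effect of over 40% in size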
How it was run: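 Luminescent ATP signal (CellTiter-Glo) served as the viability read-out after 40 hr compound exposure of freshly isolated rat proximal tubule cells at 37 °C. Concentration-dependent ATP loss was fitted with the Hill equation to give AC50.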

[3] = Cell Viability - LYMP2-001 (AID 921); further: nearly all actives have a fitted effect of over 70% in size; further: potency means the concentration at half of the fitted maximal effect
How it was run: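 Steps: seed 2500 lymphoblastoid cells/well; 5 hr, 37 C; add compound; 24 hr, 37 C; CellTiter-Glo reagent, 30 min room temperature; read luminescence. Concentration-response modeled by Hill equation for AC50.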

[4] = MultiTox-Fluor Cytotoxicity Assay - LYMP1-001 - Live Cells (AID 947)
[5] = Cell Viability - LYMP2-005 (AID 967)
How it was run: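 Acute cytotoxicity is scored as a concentration-dependent drop in intracellular ATP in human lymphoblastoid LYMP2-005 cells after 24 h compound treatment. ATP is quantified by luciferase luminescence, and AC50 is derived by Hill-equation modelling.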

[6] = Cell Viability - LYMP2-017 (AID 972); further: nearly all actives have a fitted effect of over 55% in size; further: potency means the concentration at half of the fitted maximal effect
How it was run: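 LYMP2-017 human lymphoblastoid cells (2500/well) settled 5 hr at 37 C, then exposed to compound 24 hr at 37 C in complete medium. Viability taken as intracellular ATP by CellTiter-Glo luminescence after 30 min at RT; AC50 from Hill fits.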

[7] = Cell Viability - LYMP2-021 (AID 974);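 further: compound exposure lasts 24 hours at 37 °C; nearly all actives have a fitted effect of over 55% in size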; further: potency means the concentration at half of the fitted maximal effect
How it was run: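 Human lymphoblastoid LYMP2-021 cells, 2500/well in complete medium, treated 24 hours at 37 C. Intracellular ATP by CellTiter-Glo luminescence (30 min, RT); AC50 from Hill fits of concentration-response.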

[8] = Cell Viability - LYMP2-006 (AID 978); further: nearly all actives have a fitted effect of over 60% in size
How it was run: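 Cells are seeded at 2500 per well and rested 5 hr at 37 C. Compounds are added across a concentration series for 24 hr at 37 C, after which ATP is quantified by luciferase luminescence.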

[9] = qHTS assay for small molecule agonists of retinoid X receptor alpha signaling (AID 588544; calls by dose curve); details: HEK293T RXRa-UAS-bla, beta-lactamase reporter, 18 h; 530 nm emission
[10] = target: Retinoic acid receptor RXR-alpha (Homo sapiens) (UniProt P19793); assay: as above
Chain of Retinoic acid receptor RXR-alpha (Homo sapiens) (P19793 whole entry, looked up): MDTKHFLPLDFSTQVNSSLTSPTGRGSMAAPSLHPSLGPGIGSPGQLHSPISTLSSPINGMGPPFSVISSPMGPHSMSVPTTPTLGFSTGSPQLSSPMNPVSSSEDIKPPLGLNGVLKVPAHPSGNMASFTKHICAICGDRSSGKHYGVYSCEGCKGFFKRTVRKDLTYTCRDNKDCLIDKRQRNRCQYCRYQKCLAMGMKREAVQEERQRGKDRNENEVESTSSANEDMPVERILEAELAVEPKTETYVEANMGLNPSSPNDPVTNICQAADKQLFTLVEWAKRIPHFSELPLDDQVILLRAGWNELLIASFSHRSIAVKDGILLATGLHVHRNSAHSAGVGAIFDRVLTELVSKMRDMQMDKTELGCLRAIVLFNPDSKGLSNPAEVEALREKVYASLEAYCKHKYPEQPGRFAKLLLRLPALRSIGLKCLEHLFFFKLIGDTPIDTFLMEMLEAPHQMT

[11] = target: Thyroid hormone receptor beta (Homo sapiens) (UniProt P10828); assay: qHTS assay for small molecule agonists of thyroid hormone receptor beta signaling (AID 588545; calls by dose curve)
Chain of Thyroid hormone receptor beta (Homo sapiens) (P10828 whole entry, looked up): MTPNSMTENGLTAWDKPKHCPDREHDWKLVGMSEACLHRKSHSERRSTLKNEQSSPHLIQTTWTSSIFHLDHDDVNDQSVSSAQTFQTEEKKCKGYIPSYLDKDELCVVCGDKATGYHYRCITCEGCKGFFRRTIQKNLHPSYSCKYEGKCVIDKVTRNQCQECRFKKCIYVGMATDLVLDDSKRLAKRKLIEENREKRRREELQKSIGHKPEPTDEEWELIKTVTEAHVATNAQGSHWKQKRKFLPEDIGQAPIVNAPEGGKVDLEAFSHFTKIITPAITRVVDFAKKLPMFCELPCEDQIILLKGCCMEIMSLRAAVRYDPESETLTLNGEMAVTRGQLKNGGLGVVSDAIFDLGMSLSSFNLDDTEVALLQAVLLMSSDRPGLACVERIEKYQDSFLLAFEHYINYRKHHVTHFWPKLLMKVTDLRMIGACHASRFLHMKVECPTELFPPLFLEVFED
How it was run: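 Stimulation of a TR-driven beta-lactamase reporter was quantified in GripTite HEK 293 cells. Compound series ran for 18 hrs; curves were normalized to T3 and DMSO controls and fitted to yield EC50.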

[12] = qHTS assay for small molecule activators of the p53 signaling pathway (AID 651743; active means well fitted activation curve with a large enough effect in the signal ratio, not every such curve was filed as active; the % refers to the signal ratio); details: HCT-116 p53RE-bla, beta-lactamase FRET ratio, 16 h; activation: stronger effect = higher value
How it was run: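 Read-out is fluorescence intensity from the LiveBLAzer B/G FRET substrate, added for 2 hours at room temperature after HCT-116 p53RE-bla cells had been incubated with compounds for 16 hours at 37 C.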

[13] = qHTS assay for small molecule disruptors of the mitochondrial membrane potential - 1 hr assay (AID 651754; calls by dose curve; further: nearly all actives have a fitted effect of over 35% in size; further: potency means the concentration at half of the fitted maximal effect)
How it was run: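 HepG2 cells, attached overnight, were exposed to compound for 1 hr at 37C, then stained 30 min with a potentiometric dye. Ratio of red aggregate (590nm) to green monomer (535nm) fluorescence reports membrane potential; collapse shifts signal toward green.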

[14] = qHTS assay for small molecule disruptors of the mitochondrial membrane potential - 5 hr assay (AID 651755; calls by dose curve; further: nearly all actives have a fitted effect of over 40% in size)
How it was run: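 HepG2, 2,000 cells/well, overnight attach; cpd or DMSO 5 hr, 37C/5% CO2; Mito-MPS 30 min 37C; fluor 490/535 + 540/590 nm.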

[15] = qHTS assay for small molecule agonists of the antioxidant response element (ARE) signaling pathway measured by Nrf2-dependant transcriptional activity (AID 720636; active means well fitted curve in the direction sought with a large enough effect in the repeat runs; an effect the other way counts as inactive or inconclusive;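 further: HepG2 cells with an ARE-driven luciferase reporter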)
How it was run: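 Cells: ARE-luc HepG2 with Nrf2-responsive luciferase. Medium contained 1% dialyzed FBS. Compound exposure lasted 16 hr at 37 C and 5% CO2, followed by ONE-Glo luciferase detection.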

[16] = target: Glucocorticoid receptor (Homo sapiens) (UniProt P04150); assay: qHTS assay for small molecule agonists of glucocorticoid receptor signaling (AID 588532; active means well fitted curve in the direction sought with a large enough effect in the signal ratio, with a control signal flat; the % refers to the signal ratio); details: HeLa MMTV-bla, beta-lactamase ratio, agonist, 18 h; stronger effect = higher value; percent of dexamethasone control, DMSO zero
Chain of Glucocorticoid receptor (Homo sapiens) (P04150 whole entry, looked up): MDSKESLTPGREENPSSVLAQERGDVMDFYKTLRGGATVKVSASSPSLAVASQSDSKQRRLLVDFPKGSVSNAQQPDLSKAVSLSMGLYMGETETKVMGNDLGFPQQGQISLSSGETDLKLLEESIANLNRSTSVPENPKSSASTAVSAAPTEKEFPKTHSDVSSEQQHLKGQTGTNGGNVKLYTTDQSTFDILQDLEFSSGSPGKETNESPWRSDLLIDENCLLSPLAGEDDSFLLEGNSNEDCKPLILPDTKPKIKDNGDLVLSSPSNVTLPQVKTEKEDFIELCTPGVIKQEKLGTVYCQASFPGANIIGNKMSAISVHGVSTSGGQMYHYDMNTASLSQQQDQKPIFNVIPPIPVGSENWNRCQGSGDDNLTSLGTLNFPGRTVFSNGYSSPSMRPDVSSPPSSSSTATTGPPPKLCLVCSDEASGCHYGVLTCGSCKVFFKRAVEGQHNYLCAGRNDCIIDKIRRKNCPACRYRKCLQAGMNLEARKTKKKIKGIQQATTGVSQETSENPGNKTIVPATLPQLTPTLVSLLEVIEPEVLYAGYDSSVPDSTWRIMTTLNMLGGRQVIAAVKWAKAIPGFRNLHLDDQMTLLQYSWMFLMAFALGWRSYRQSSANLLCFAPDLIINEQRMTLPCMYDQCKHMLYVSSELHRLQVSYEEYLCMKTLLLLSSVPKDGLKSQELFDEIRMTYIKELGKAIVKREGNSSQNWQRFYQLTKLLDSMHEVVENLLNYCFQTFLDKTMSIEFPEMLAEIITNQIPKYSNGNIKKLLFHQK
How it was run: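 Agonist-mode qHTS: GRE-driven beta-lactamase in HeLa cells exposed 18 h to titrated compounds (up to 92 uM), then CCF4 ratio read after 2 h at RT; Hill-fitted EC50, efficacy relative to 0.1 uM dexamethasone.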

[17] = Cell Viability - LYMP2-024 (AID 988); further: nearly all actives have a fitted effect of over 60% in size; further: potency means the concentration at half of the fitted maximal effect
How it was run: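 Human lymphoblastoid LYMP2-024 cells (2500/well) rested 5 hr, then treated with compound for 24 hr at 37 C in complete medium. Viability was measured as intracellular ATP by CellTiter-Glo luminescence. AC50 values came from Hill-equation fits.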

[18] = Cell Viability - LYMP2-019 (AID 973); further: nearly all actives have a fitted effect of over 55% in size
How it was run: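 Human lymphoblastoid LYMP2-019 cells (2500/well) preincubated 5 h at 37 C, then treated 24 h at 37 C in complete medium. Viability by CellTiter-Glo ATP luminescence after 30 min at room temperature; AC50 from Hill fits.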

[19] = Cell Viability - LYMP2-010 (AID 981); further: nearly all actives have a fitted effect of over 55% in size
How it was run: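 Human lymphoblastoid LYMP2-010 cells (2500/well) treated 24 h at 37 C in complete medium; viability read as intracellular ATP by CellTiter-Glo luminescence. AC50 from Hill fits of concentration-response data; tetraoctylammonium bromide positive control.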

[20] = Cell Viability - LYMP2-012 (AID 982)

Row | SMILES | Potency [1] | Potency [2] | Potency [3] | Potency [4] | Potency [5] | Potency [6] | Potency [7] | Potency [8] | max response [9] | Potency [10] | Potency [11] | activation [12] | Potency [13] | Potency [14] | Potency [15] | activation [16] | Potency [17] | Potency [18] | Potency [19] | Potency [20]
1 | O=[N+]([O-])c1ccc(F)cc1F | inactive | inactive | 50.1 µM (active) | inactive | inactive | inactive | inactive | inactive | 0.464% | inactive | inactive | -3.21% (inactive) | inactive | inactive | inactive |  |  |  |  | 
2 | Clc1nc2ccccc2nc1Cl |  | inactive |  |  | inactive |  |  | inactive |  |  | inactive |  | inactive | inactive |  | 3.19% (inactive) |  |  |  | 
3 | Oc1ccc(O)c2c(O)cccc12 |  | inactive | 50.1 µM (active) | inactive |  | 50.1 µM (active) | 50.1 µM (active) |  | -16.7% | inactive | inactive | -2.36% (inactive) | 23.7 µM (active) |  |  | -3.75% (inactive) | 50.1 µM (active) |  |  | 
4 | CC(C)S | inactive | inactive | inactive | inactive | inactive | inactive | inactive | inactive | -9.69% | inactive | inactive | -1.26% (inactive) | inactive | inactive | inactive | 2.41% (inactive) | inactive | inactive | inactive | inactive
5 | O=C(O)c1ccc([N+](=O)[O-])cc1 | inactive | inactive | inactive | inactive | inactive | inactive | inactive | inactive | -0.875% and -5.25% | inactive | inactive | -2.78% (inactive) and 0.222% (inactive) | inactive | inactive | inactive | 3.87% (inactive) and 0.51% (inactive) | inactive | inactive | inactive | inactive
6 | NC(=O)c1ccc([N+](=O)[O-])cc1 | inactive | inactive | inactive |  | inactive | inactive | inactive | inactive | -9.87% | inactive | inactive | -4.76% (inactive) | inactive | inactive | inactive | 1.08% (inactive) | inactive | inactive | inactive | inactive
7 | CC(=O)CC(=O)Nc1ccccc1 | inactive | inactive | inactive | inactive | inactive | inactive | inactive | inactive | 6.79% and 6.65% | inactive | inactive |  | inactive | inactive | inactive | -8.89% (inactive) |  | inactive |  | inactive
8 | Cc1ccc(N)cc1[N+](=O)[O-] | inactive | inactive | inactive | inactive | inactive | inactive | inactive | inactive | 4.03% | inactive | inactive | -0.0251% (inactive) | inactive | inactive | inactive | 0.881% (inactive) | inactive | inactive | inactive | inactive

Reference: PubChem BioAssay (NCATS)
